Our source for the composite z-score and z-score values is PubChem BioAssay.

A short description of test [1]: compounds binding Alexa647 anti-His antibody – biochemical, small-molecule microarray, 635 nm fluorescence, artefact control for SMM control protein annotation, primary screen (AID 1128).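 Note: score merges feature fluorescence with signal-to-noise for each printed compound spot.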 The settings on record: higher = more signal.
The test system of test [2] is Human papillomavirus type 1a E7 protein (residues 1-88). Kind of test: HPV1a E7 small-molecule binders, primary screen, biochemical, small-molecule microarray, residues 1-88, 635 nm (AID 1129). The settings on record: small-molecule microarray binding, fluorescence 635 nm; higher = more signal.
The target of test [3] is Focal adhesion kinase 1 (Homo sapiens) (UniProt Q05397). Kind of test: PTK2 protein binding on printed compound slides – biochemical, small-molecule microarray, 635/667 nm fluorescence, BSA, DTT, primary screen (AID 1130).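 Note: composite of spot emission at 667 nm and signal to noise over triplicate slides.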 The settings on record: 635 nm fluorescence, higher = more signal.
In test [4] the test system is Fibrinogen (Alexa647-labelled). Kind of test: Alexa647-fibrinogen binding to printed small molecules – biochemical, small-molecule microarray, 635/667 nm fluorescence, artefact control for SMM control-protein annotation, profiling panel (AID 1131).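 Note: z-score merges 667 nm fluorescence with per-spot signal-to-noise over triplicate slides.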 The settings on record: fibrinogen-A647 binding fluorescence, higher = more signal.
Test [5] deals with Follistatin (Homo sapiens) (UniProt P19883). Kind of test: FST protein binding to printed compounds – biochemical, small-molecule microarray, 635/667 nm fluorescence, primary screen (AID 1132). The settings on record: 635 nm fluorescence, higher = more signal.
The target of test [6] is Fibroblast growth factor 2 (Homo sapiens) (UniProt P09038). Kind of test: basic fibroblast growth factor binding to printed compounds – biochemical, small-molecule microarray, 635/667 nm fluorescence, primary screen (AID 1133). The settings on record: FGF2, fluorescence 635/667, higher = more signal.
The nature of test [7]: JC-1 mitochondrial potential readout, lung cancer cells – cell-based, A549, JC-1 fluorescence, basal, 24 h, 100 nL, profiling panel (AID 1138).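 Note: A549 lung adenocarcinoma cells under basal conditions with no added stimulus; test concentration not given here.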 The settings on record: higher = more signal.
The next test concerns Lefty1. Kind of test: Lefty1 protein binding to printed compounds – biochemical, small-molecule microarray, 635/667 nm fluorescence, primary screen (AID 1139). The settings on record: fluorescence 635/667, higher = more signal.
In test [8] the test system is wheat germ agglutinin (Triticum aestivum), Alexa647-labelled. Kind of test: Alexa647-WGA lectin binding to printed small molecules – biochemical, small-molecule microarray, 635/667 nm fluorescence, artefact control for SMM control-protein annotation, profiling panel (AID 1140).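 Note: score merges 667 nm feature emission with signal to noise over triplicate slides.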 The settings on record: WGA-A647 binding, 635 nm fluorescence, higher = more signal.
Test [9] has as its target Luciferin 4-monooxygenase (Photinus pyralis) (UniProt P08659). Kind of test: inhibition of purified Photinus pyralis luciferase – biochemical, luminescence, purified enzyme, 2006 set, primary screen (AID 1141).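 Note: cell-free assay with purified firefly luciferase at 100 ng per well in PBS; test concentration not given here.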 The settings on record: purified firefly luciferase, SteadyGlo luminescence, 30 min; higher = more signal, called active from +8 up or from −8 down.

Structures are written as SMILES. Activity calls are given as the source filed them.

Chain of Focal adhesion kinase 1 (Homo sapiens) (Q05397 whole entry, looked up): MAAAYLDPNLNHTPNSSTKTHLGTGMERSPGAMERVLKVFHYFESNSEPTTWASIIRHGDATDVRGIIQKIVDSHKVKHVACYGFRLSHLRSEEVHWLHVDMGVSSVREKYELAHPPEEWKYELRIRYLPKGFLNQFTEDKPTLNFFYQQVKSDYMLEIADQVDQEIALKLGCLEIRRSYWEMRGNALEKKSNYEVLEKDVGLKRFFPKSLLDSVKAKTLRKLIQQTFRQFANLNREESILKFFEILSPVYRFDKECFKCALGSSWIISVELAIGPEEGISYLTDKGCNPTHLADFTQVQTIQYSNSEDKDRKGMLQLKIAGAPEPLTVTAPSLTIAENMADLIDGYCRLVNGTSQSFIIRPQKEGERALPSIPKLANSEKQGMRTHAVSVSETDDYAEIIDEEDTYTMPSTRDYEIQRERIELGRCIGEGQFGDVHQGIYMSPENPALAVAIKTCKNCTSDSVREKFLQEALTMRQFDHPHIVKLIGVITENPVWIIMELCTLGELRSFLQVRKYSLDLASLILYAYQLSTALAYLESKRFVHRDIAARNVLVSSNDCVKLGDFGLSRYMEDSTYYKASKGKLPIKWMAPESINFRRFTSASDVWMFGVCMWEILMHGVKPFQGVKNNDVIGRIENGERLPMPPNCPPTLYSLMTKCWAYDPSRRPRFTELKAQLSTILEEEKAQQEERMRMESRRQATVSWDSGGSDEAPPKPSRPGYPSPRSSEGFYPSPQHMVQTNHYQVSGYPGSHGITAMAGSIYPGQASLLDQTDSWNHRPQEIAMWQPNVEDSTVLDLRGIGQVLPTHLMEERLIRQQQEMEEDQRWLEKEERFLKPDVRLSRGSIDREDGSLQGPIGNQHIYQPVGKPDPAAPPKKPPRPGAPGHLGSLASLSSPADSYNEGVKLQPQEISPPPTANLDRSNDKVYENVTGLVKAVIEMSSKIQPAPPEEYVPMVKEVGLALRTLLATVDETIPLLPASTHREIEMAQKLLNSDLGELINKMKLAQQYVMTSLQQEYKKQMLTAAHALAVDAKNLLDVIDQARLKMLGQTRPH
Chain of Follistatin (Homo sapiens) (P19883 whole entry, looked up): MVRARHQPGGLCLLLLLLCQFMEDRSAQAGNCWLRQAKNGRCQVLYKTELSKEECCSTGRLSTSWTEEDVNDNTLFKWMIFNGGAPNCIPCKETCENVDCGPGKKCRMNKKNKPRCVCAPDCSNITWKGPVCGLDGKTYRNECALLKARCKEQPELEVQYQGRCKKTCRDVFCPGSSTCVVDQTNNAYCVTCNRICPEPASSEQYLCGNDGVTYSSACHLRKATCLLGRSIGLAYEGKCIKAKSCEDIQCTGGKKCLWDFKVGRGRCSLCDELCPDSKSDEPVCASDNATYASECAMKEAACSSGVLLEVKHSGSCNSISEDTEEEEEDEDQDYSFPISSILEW
Chain of Luciferin 4-monooxygenase (Photinus pyralis) (P08659 whole entry, looked up): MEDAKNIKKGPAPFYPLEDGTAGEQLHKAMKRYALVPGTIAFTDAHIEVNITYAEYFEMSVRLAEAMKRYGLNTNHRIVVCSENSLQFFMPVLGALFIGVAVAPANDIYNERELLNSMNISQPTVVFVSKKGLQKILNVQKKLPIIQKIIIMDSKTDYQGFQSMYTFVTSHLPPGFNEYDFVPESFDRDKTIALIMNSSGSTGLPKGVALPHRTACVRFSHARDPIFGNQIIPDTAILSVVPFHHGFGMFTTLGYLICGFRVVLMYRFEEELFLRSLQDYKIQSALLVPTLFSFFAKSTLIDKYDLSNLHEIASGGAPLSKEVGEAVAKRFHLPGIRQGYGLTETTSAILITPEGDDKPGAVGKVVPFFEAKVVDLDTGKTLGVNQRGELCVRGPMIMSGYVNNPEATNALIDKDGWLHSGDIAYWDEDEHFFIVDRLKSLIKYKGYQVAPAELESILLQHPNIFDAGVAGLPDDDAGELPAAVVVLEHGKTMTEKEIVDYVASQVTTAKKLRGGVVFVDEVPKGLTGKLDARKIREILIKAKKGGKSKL
Chain of Fibroblast growth factor 2 (Homo sapiens) (P09038 whole entry, looked up): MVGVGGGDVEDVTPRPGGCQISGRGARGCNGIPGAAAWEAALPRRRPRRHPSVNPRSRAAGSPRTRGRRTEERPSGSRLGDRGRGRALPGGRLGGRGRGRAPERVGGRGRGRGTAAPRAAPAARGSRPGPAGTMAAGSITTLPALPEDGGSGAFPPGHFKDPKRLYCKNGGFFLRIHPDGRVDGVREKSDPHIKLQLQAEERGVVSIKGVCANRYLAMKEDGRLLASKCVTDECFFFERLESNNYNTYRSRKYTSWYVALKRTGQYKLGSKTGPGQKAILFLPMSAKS

`CCCCCN1CC=CC23O[C@@H]4/C=C\CCCOC(=O)C4[C@H]2C(=O)N(C(C)CO)[C@@H]3C1=O` (stereo not given in full): the composite z-score was 0.465 in test [1]; -0.402 in test [2]; -0.249 in test [3]; 0.659 in test [4]; -0.87 in test [5]; -1.08 in [6]. Moreover, the composite z-score in the test with Lefty1 was -0.476; in test [8] it was 0.916. Further, the z-score in test [7] was 0.17; in [9], -0.179 (inactive).

Regarding `CC#CCO[Si](C#Cc1ccccc1)(C(C)C)C(C)C`, the composite z-score in test [1] is -1.71; in test [2] it was -1.42; in test [3], -0.357; in test [4], -0.965; in [5], -0.711; in test [6] it was 0.0353. The results for the composite z-score (in the test on Lefty1; in test [8]) were -0.531 and -0.874, respectively. The z-score is -1.01 in test [7] and 0.741 (inactive) in test [9].

For the compound `C=CCN1C(=O)[C@]2(CCS(=O)(=O)c3ccccc3)N=C(c3ccc(OCCCO)cc3)O[C@@H]2c2ccccc21`, the composite z-score in test [1] came out at 2.73; in [2], 1.23; in [3], 1.29; in [4], 0.891; in test [5], 1.31; in [6], 1.47. For the same compound, the results for the composite z-score (in the test with Lefty1; in test [8]) were 0.825 and 1.19, respectively. The z-score in test [7] is 1.3; in test [9] it was -2.23 (inactive).

For the compound `N[C@@H](Cc1ccccc1)C(=O)NCc1cn(Cc2ccccc2)nn1`, the composite z-score is 0.615 in test [1]; -0.096 in test [2]; -0.519 in [3]; 0.395 in [4]; 1.15 in test [5]; 0.416 in [6]. The results for the composite z-score (in the test with Lefty1; in test [8]) were 0.2 and 0.309, respectively. In addition, the results for the z-score in test [7] and in test [9] were 0.154 and -0.352 (inactive), respectively.

For the compound `CN1C(=O)C2C=CC(C(O)c3cccn3C)N(Nc3ccc([N+](=O)[O-])cc3[N+](=O)[O-])C2C1=O` (stereo not given), the composite z-score in [1] was 0.421; in test [2], 0.414; in test [3], 0.0533; in test [4], -0.232; in test [5], -0.201; in test [6] it was 0.275. Also, the values for the composite z-score (in the test with Lefty1; in test [8]) were -0.583 and 0.408, respectively. The z-score in test [7] was 0.0408; in [9] it was 0.679 (inactive).

Consider `COc1ccc(C#Cc2ccc3c(c2)[C@]2(C(=O)N3)[C@H](C(=O)O)[C@H]3C(=O)O[C@H](c4ccccc4)[C@H](c4ccccc4)N3[C@@H]2c2ccc(O)cc2)cc1`, for which the composite z-score in test [1] was -0.272; in [2], 0.691; in test [3], 0.0564; in test [4] it was -0.142; in [5], -0.474; in test [6] it was -0.521. The composite z-score is -0.422 with Lefty1 and 0.208 in test [8]. Further, the z-score in test [7] was -2.42; in test [9] it was -1.01 (inactive).

`C[N+](C)(C)CCCCCCNC(=O)[C@@H]1C[C@@H]2C(=O)N3CCC[C@H]3C(=O)N2[C@@H]1c1ccc(O)cc1`: the composite z-score was 1.36 in test [1]; 0.451 in test [2]; 0.0225 in [3]; -0.472 in [4]; 1.4 in test [5]; 1.42 in test [6]. Also, the composite z-score with Lefty1 came out at 1.3; in [8] it was 0.6. In addition, the z-score in test [7] is -1.19; in [9], 0.824 (inactive).

On to `C=C[C@@H](OC)[C@H](OC(=O)Nc1ccc(OC)cc1)c1ccc(O)c(F)c1`, for which the composite z-score is 0.0143 in [1]; -0.0707 in [2]; 0.0004 in test [3]; -0.808 in test [4]; 1.2 in [5]; 0.659 in test [6]. For the same compound, the composite z-score in the test on Lefty1 was 1.35; in test [8], -0.251. For the same compound, the z-score in test [7] was -0.116; in [9] it was -3.89 (inactive).

In the case of `COC(=O)[C@@]1(Cc2ccccc2)[C@H]2c3cc(C(=O)N(C)C)n(Cc4ccc(C)o4)c3C[C@H]2CN1C(=O)c1ccccc1`, the composite z-score was determined as 2.6 in test [1]; 1.21 in test [2]; 1.73 in test [3]; 0.705 in test [4]; 0.764 in [5]; 0.188 in test [6]. Further, the composite z-score with Lefty1 was -0.566; in test [8], 1.26. For the same compound, the z-score is -0.0901 in test [7] and 0.429 (inactive) in test [9].

As to `CCC#CCN(Cc1ccccc1Br)[C@H](/C=C/C1CC1)[C@@H](O)Cc1ccccc1`, the composite z-score in test [1] was 0.251; in test [2], -0.499; in test [3] it was -0.579; in [4], -0.805; in [5], -0.837; in test [6] it was -0.984. The composite z-score in the test on Lefty1 was -0.355; in [8] it was -0.366. Moreover, the z-score in test [7] is -0.368; in [9], 0.619 (inactive).
